mIDH1 inhibitor: blocks human mutant IDH1 R132H enzyme; O75874; IDH1-R132H enzyme, NADPH consumption, diaphorase/resazurin fluorescence; Potency, µM (doses to about 76.6 µM), most hits filed as inhibitors; 390,000 compounds, 0.093% hits; also: nearly all actives have a fitted effect of over 65% in size
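IDH1-R132H (0.5 ug/mL) preincubated 30 min with compound, then NADPH (0.016 mM) and alpha-KG (2 mM) added; 80 min at RT, pH 7.5. Remaining NADPH coupled via diaphorase/resazurin to fluorescence (540/590 nm); concentration-response curves normalized to no-enzyme control.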
KCNH2 WT inh: inhibitors of human wildtype KCNH2 potassium channel; Q12809; U2OS, BacMam KCNH2, thallium flux FluxOr; active compounds read low; activity change, % at 1.84 µM; 340,000 compounds, 0.37% hits;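 active = maximum activity change below -70%; inconclusive = maximum activity change between -70% and -50%; inactive = maximum activity change above -50%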
Target sequence (Q12809 whole entry, looked up): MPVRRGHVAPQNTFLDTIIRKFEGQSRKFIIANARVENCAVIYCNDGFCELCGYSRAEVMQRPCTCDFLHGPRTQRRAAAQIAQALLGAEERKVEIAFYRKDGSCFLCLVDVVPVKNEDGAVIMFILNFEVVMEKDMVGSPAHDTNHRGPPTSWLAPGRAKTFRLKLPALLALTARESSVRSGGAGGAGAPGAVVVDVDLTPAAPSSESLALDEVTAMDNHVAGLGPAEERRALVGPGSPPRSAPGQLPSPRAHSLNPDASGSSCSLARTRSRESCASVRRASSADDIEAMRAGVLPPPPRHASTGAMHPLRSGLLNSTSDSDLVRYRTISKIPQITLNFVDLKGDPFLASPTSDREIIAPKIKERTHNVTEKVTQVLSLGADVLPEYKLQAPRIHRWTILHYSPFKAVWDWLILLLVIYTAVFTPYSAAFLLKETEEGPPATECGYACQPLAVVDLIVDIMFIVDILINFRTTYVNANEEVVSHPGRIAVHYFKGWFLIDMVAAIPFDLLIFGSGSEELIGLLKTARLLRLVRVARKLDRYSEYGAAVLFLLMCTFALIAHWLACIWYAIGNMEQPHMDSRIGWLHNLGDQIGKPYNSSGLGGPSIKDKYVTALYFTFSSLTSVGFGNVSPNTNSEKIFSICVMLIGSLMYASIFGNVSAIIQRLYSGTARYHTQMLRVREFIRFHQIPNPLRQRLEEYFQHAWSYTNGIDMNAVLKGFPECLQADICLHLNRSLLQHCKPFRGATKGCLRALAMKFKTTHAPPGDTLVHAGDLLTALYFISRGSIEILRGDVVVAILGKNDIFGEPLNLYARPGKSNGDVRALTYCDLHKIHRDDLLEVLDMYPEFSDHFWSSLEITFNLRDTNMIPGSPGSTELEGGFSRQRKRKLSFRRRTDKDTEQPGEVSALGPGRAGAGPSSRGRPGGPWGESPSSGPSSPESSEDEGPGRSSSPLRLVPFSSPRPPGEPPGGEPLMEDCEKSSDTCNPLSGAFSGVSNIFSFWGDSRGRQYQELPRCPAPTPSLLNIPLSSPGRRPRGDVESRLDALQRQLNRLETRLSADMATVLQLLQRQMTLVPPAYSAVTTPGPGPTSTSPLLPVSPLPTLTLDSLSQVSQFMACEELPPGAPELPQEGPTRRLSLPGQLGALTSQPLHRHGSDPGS
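U2OS cells were transduced with wild-type KCNH2 virus (2.03 x 10^8 / mL) for 4 h at room temperature, then cultured overnight at 37 C. Thallium flux was read with FluxOr dye. Rate constants were normalized to DMSO controls.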
Apoferritin bind: candidate novel general anesthetic via apoferritin binding; P02791; AID 485281; 350,000 compounds, 0.074% hits; apoferritin/1-aminoanthracene competitive binding, fluorescence; Potency, µM (top dose mostly 77.5 µM), actives largely listed as inhibitors; also: nearly all actives have a fitted effect of over 20% in size
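In PBS, apoferritin at 10 uM is loaded with 1-AMA from a 50% saturated solution. After 10 min of compound exposure at ambient temperature, reduced 535 nm fluorescence indicates probe displacement.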
KCNH2 3.1 inh: inhibitors of human KCNH2 3.1 potassium channel isoform. U2OS KCNH2 3.1, thallium flux FluxOr; active compounds read low. activity change, % (tested at about 1.8 µM). 340,000 compounds, 0.95% hits. AID 720553;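 active = maximum activity change below -70%; inconclusive = maximum activity change from -70% to -50%; inactive = maximum activity change above -50%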;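 also: thallium influx rate constant from kinetic fluorescence after stimulation buffer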
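U2OS cells transduced with KCNH2 3.1 mutant virus (1.77 x 10^8 /mL, 4 h), plated overnight at 37 C, loaded 45 min with FluxOr dye plus Red40 quencher. Thallium flux rate constant from kinetic reads after stimulation buffer, normalised to controls.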
S-ASM inh: human S-ASM enzyme inhibition; P17405; placental ASM, HMU-PC fluorogenic substrate, 60 min; Potency, µM (doses to about 57.5 µM), hits mostly inhibitors; 340,000 compounds, 0.006% hits
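Human placenta-derived ASM preincubated with compound 10 min at room temperature, then reacted with 9 uM (final) fluorogenic HMU-PC substrate for 60 min at 37 C. Stop solution raises pH to 10; fluorescence read at Ex 386/Em 447 nm.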
Hits are given with their value; n = inactive; u = inconclusive; x = no result shown; [ ] = another dose, or the depositor's remark. A selection: hits, their analogues and other compounds. The true share with any hit is near 1.2%. Unless noted, calls follow the shape of the dose curve; as a rule, active = well fitted inhibition curve with a large enough effect; inconclusive = small, poorly fitted or top-dose-only effect; inactive = no such curve, though single readings can be large or run the other way.

SMILES	mIDH1 inhibitor	KCNH2 WT inh	Apoferritin bind	KCNH2 3.1 inh	S-ASM inh
COc1ccc(CN2C3CCC2CC(NC(=O)c2cccc(F)c2)C3)cc1 (centres undefined)	n	n	n	-84	n
CCOCCCNC(=O)C(c1ccccc1)N(Cc1cccs1)C(=O)c1ccc(NC(C)=O)cc1 (centres undefined)	n	x	n	x	x
CC1C(=O)N(Cc2ccc([N+](=O)[O-])cc2)c2ccccc2N1C(=O)c1c(F)cccc1F (centres undefined)	n	-79.4	n	n	n
O=C(/C=C/c1ccccc1)NC(=S)Nc1ccc(CN2CCOCC2)cc1	n	n	n	-85	n
O=C(c1cccs1)N1CCN(c2nc3ccccc3s2)CC1	n	n	n	n	n
CCOc1ccc(OCC)c(NS(=O)(=O)c2ccc3c(c2)CCCN3C(C)=O)c1	n	x	n	x	x
COc1ccc(O[C@H]2C=C[C@@H](c3ccccc3)O[C@H]2COC(=O)CC/C(C)=N\O[C@@H](C)CN2CCCc3nc(C)c(C)cc32)cc1	x	x	n[15.3 µM]	x	x
O=C(Oc1ccc(N(Cc2cccs2)C2=NS(=O)(=O)c3ccccc32)cc1)c1ccccc1	n	n	n	n	n
COc1ccc(-c2noc(CCC(=O)NCCCN3CCN(c4ccc(F)cc4)CC3)n2)cc1	n	n	n	n	n
c1ccc(-c2c(-c3ccccc3)n(Cc3ccco3)c3ncnc(NCCCn4ccnc4)c23)cc1	29.3µM	n	n	x	n
CCOC(=O)Cn1c(=O)n(-c2ccccc2OC)c2nc(-c3ccc(C(C)C)cc3)nc(C(N)=O)c21	n	x	n	x	x
CCCc1cc(=O)[nH]c2nnc(SCCC(C)C)n12	n	x	n	x	x
Cc1cccc(NC(=O)c2cc3c(=O)n4ccccc4nc3n(CC(C)C)c2=N)c1	n	-118	n	-98	n
CCOc1ccc(NC(=O)Cn2nnc3c(cnn3-c3ccc(F)cc3)c2=O)cc1	n	x	n	n	n
CC(C)(C)c1ccc(OCCC(=O)NC2=NCCS2)cc1	n	n	13µM	n	n
CCc1cccc(NC(=O)Cn2nc(C)c3sc4ccccc4c3c2=O)c1	n	x	n	x	x
O=C(COc1ncnc2ccccc12)Nc1cc([N+](=O)[O-])ccc1Cl	n	n	n	n	n
CSc1ccc(N2CCN(CCCNC(=O)Nc3ccccc3F)CC2)cc1	n	n	n	-78	n
COc1ccc(-c2ccnc(SCC(=O)c3ccc(Cl)cc3)n2)cc1	n	n	u	n	n
Cc1ccc(CN2C3CCCC2CC(NC(=O)c2ccc(F)cc2)C3)cc1 (centres undefined)	n	u	n	-80	n
COc1cc(CN(C)CCc2ccccc2)ccc1OCc1ccccc1	n	n	u	-95	n
COc1ccc(Nc2ccc([N+](=O)[O-])cn2)cc1	n	n	n	n	n
Cc1ccc(CCNC(=O)c2cc(-c3ccncc3)nc3ccccc23)cc1	n	n	n	-111.8	n
COC(=O)CSc1nc(N2CCOCC2)c2c(c1C#N)CCCC2	n	n	n	n	n
CCOc1ccccc1-c1noc(CSc2nnc(-c3ccccc3)n2-c2ccc(OC)cc2)n1	n	x	n	x	x
SMILES	mIDH1 inhibitor	KCNH2 WT inh	Apoferritin bind	KCNH2 3.1 inh	S-ASM inh
COc1ccc(OC)c(-c2noc(N3CCN(c4cccc(C)c4C)CC3)n2)c1	n	x	n	x	x
CCOc1ccc(C(c2c(O)cc(C)n(CCOC)c2=O)N2CCN(c3ccccc3F)CC2)cc1 (centres undefined)	n	x	n	x	x
COC(=O)c1ccc(/C=N/OCC(=O)NC2CCCCCCC2)cc1	n	n	7.9µM	n	n
CO[C@@H]1COC(=O)C/C=C\[C@@H](C)COC(=O)[C@H](COCc2ccccc2)NC(=O)C/C=C\[C@H]1C	x	x	n[15.3 µM]	x	x
Cc1ccc(Nc2nc3ccc(Cl)cc3n3cnnc23)cc1F	n	-126.5	n	n	n
O=C(NCCCN1CCN(c2ccc(F)cc2)CC1)NC12CC3CC(CC(C3)C1)C2	n	u	n	-83	n[11.5 µM]
Cc1cccn2c(CNC3CCCc4ccccc43)c(C(=O)N3CCCCC3)nc12 (centres undefined)	n	n	n	-182	n
CCOc1cccc2sc(N(CCN(C)C)C(=O)c3cc4ccccc4cc3OC)nc12	n	n	n	-78.9	n
Cc1noc(C)c1S(=O)(=O)Nc1c(C)n(C)n(-c2ccccc2)c1=O	n	-79.0	n	n	n
O=C(Oc1ccc(N(Cc2cccs2)C2=NS(=O)(=O)c3ccccc32)cc1)c1ccc(Cl)cc1	n	u	n	-99	n
COc1ccc(OC)c(S(=O)(=O)Nc2ccccc2C)c1	n	n	n	n	n
CCOc1ccccc1NC(=O)CC1(CC(=O)N2CCOCC2)CCCC1	n	n	x	n	n
COC(=O)CSc1nc(-c2ccc(C)cc2)c2c(c1C#N)CCCC2	n	n	n	-73	n
COc1cccc(C(C(=O)NC2CCCCC2)N(C(=O)c2ccco2)c2ccc(-n3cnnn3)c(C)c2)c1 (centres undefined)	n	n	n	n	n
COc1ccc(Nc2cc(C)c3cc([N+](=O)[O-])ccc3n2)cc1	n	n	n	-99	u
Cc1ccc(NC(=O)c2ccc(CN3CC(=O)N4CCCCC4C3=O)cc2)cc1C (centres undefined)	n	x	n	x	x
O=C(CNC(=O)c1ccc(Cl)cc1)OCC(=O)c1ccccc1	n	n	u	u	x
Fc1cccc(Cc2noc(CN3CCN(C4CCc5ccccc5C4)CC3)n2)c1 (centres undefined)	n	n	n	-85	n
Cc1oc(-c2ccc(C(=O)NCCC(C)C)cc2)nc1CS(=O)(=O)c1ccccc1	n	x	n	x	x
CCOc1ccc(C(=O)Nc2ccc(NC(=O)c3ccco3)c(Cl)c2)cc1Br	n	n	n	-81	n
N#C/C(=C/c1ccc(-c2ccccc2)o1)c1nc(-c2cccs2)cs1	n	n	n	-75.9	n
O=C(CCl)Nc1ccccc1C(=O)NCc1ccccc1	n	n	n	-109	n
Cc1cc2cc(CN(Cc3cccs3)S(=O)(=O)c3ccc4c(c3)OCCO4)c(=O)[nH]c2cc1C	n	n	n	n	n
COc1ccc2nc(SCC(=O)N3CCCCC3)c(C#N)cc2c1	n	n	n	n	n
COc1ccc([C@H]2C[C@H](n3cc(C4CC4)nn3)[C@@H](O)CN2CC2CCCCC2)cc1	n	n	x	-84	x
CC(C)Cn1cnc2c(c(-c3ccccc3)c(-c3ccccc3)n2Cc2ccco2)c1=N	n	-73.7	n	-100.7	n
O=C(CCc1ccccc1)NNC(=O)COc1ccccc1	n	n	n	-100.5	n
COC(=O)c1ccccc1NC(=O)Cc1nc(-c2ccc(OC)cc2)no1	n	x	n	x	x

Compound activity from PubChem.
